This is a sample that favours compounds with a hit; in the whole collection about 8.5% have one here.
NPSR antag: blocks cAMP signaling of the human neuropeptide S receptor. Q6W5P4. CHO-NPSR cells, cAMP TR-FRET, antagonist mode. Potency, µM (top dose mostly 38.3 µM), inactives show at the top dose activity change, negative = inhibition, actives largely listed as inhibitors. 1% of 220,000 active; further: potency means the concentration at half of the fitted maximal effect; nearly all actives have a fitted effect of over 50% in size
Sfp inh: inhibitors of Bacillus subtilis Sfp phosphopantetheinyl transferase; Q9F4F7; Biochemical Sfp PPTase activity, qHTS; Potency, µM, inactives show largest response in the series, negative = inhibition, actives largely listed as inhibitors; 3.5% of 310,000 active; AID 1490;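 further: the enzyme is Sfp with the accession as filed and its product quenches rhodamine fluorescence; potency means the concentration at half of the fitted maximal effect; 0% = enzyme reaction without inhibitor and -100% = no enzyme wells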
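Buffer: 50 mM Hepes-Na pH 7.6, 10 mM MgCl2, 0.01% Nonidet P-40, 0.01% BSA. Enzyme 15 nM, pre-exposed to compound 15 min; substrates then added and fluorescence change tracked over 30 min.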
KDM4E inh: inhibitors of human JMJD2E histone demethylase; B2RXH2; 1.6% of 230,000 active; AID 2147; JMJD2E catalytic domain, FDH-coupled NADH fluorescence (FDH is formaldehyde dehydrogenase); Potency, µM (highest dose often 57.1 µM), for inactives: at the highest dose activity change, negative = inhibition, most hits filed as inhibitors; active means well fitted inhibition curve with a large enough effect, not every such curve was filed as active; inconclusive means small, poorly fitted or top-dose-only effect, or another doubt; inactive means no such curve, though single readings can be large or run the other way;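 further: potency means the concentration at half of the fitted maximal effect; 0% = wells with enzyme and -100% = buffer wells without enzyme; nearly all actives have a fitted effect of over 50% in size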
RGS12 GoLoco inh: blocks human Gai1 binding to RGS12 GoLoco peptide, red readout; P63096; Gai1:RGS12 GoLoco peptide FP, rhodamine, 10 min; Potency, µM (highest dose often 61.6 µM), for the others: at the highest dose activity, negative = inhibition, usual class: inhibitors; 0.44% of 230,000 active; active means well fitted inhibition curve with a large enough effect, not every such curve was filed as active; inactive means no such curve, though single readings can be large or run the other way; further: potency means the concentration at half of the fitted maximal effect; nearly all actives have a fitted effect of over 30% in size
ALDH1A1 block: blocks purified human ALDH1A1 activity; P00352; Purified ALDH1A1, NADH fluorescence, propionaldehyde substrate; Potency, µM (highest dose often 75.3 µM), for inactives: at the highest dose activity, negative = inhibition, hits mostly inhibitors; 7.3% of 220,000 active; AID 1030; active means well fitted inhibition curve with a large enough effect, not every such curve was filed as active; inconclusive means small, poorly fitted or top-dose-only effect, or another doubt; inactive means no such curve, though single readings can be large or run the other way;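 further: potency means the concentration at half of the fitted maximal effect; plate controls were no enzyme wells and a reference inhibitor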
Target sequence (P00352 whole entry, looked up): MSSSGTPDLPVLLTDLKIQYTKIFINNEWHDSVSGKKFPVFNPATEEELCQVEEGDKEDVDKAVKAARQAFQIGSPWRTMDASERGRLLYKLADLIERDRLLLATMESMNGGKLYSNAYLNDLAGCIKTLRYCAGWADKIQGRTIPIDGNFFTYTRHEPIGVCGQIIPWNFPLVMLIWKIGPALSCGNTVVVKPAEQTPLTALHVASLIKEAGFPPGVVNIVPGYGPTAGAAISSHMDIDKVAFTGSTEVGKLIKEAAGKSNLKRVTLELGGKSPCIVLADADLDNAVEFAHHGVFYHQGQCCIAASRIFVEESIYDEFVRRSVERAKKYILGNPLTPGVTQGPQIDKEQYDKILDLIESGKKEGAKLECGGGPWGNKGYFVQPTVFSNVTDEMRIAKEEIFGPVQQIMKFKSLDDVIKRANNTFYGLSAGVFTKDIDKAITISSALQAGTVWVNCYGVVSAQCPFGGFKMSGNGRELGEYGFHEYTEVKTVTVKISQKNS
Coupling enz: counter-screen for Giardia aldolase inhibitors: coupling enzyme system; coupling enzyme system counterscreen, AmpLite Red fluorescence; activity change, negative = inhibition, % at 58.2 µM, hits read low; 0.67% of 290,000 active; in the data active means activity change below about -30%
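Activity here indicates interference with the coupling reaction, not aldolase inhibition. Compounds at 57.5 uM final met coupling enzymes for 10 min at RT; substrate and AmpLite Red detection followed, with a 525/598 nm fluorescence read after 20 min.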
The depositor's hits bear a star; ? = inconclusive; . = no result given; [ ] = dose if it differs, or a comment. Unless noted, the call rests on the fitted dose curve; in most records, active means well fitted curve in the direction sought with a large enough effect; inconclusive means small, poorly fitted or top-dose-only effect, or another doubt; inactive means no such curve, though single readings can be large; an effect the other way counts as inactive or inconclusive. Unless noted, on the % scale 0 is the no-effect control and ±100 the full control effect.

SMILES	NPSR antag	Sfp inh	KDM4E inh	RGS12 GoLoco inh	ALDH1A1 block	Coupling enz
CC1C=CCC2C(=O)N(c3cccc(C(=O)Nc4ccc(Br)cc4)c3)C(=O)C12 (stereo unspecified)	.	-5%	.	.	.	1
CNC(=S)N1N=C(c2ccc(C)cc2)CC1c1ccc(N(C)C)cc1 (stereo unspecified)	-31%	?	-6%	3%	25µM*	6
CC(C)(C)c1ccc(S(=O)(=O)/N=C2\C=C(NS(=O)(=O)c3ccccc3)C(=O)c3ccccc32)cc1	.	-9%	.	.	.	-35*
CCOC(=O)c1c(NC(=O)c2noc3c2CCCC3)sc(C)c1C	-2%[46.1 µM]	32µM*	-10%	-5%	22µM*	-1
COC(=O)c1ccc(C2NCCc3cc(OC)c(OC)cc32)cc1 (stereo unspecified)	.	22%	.	.	.	1
O=C(NC(=S)Nc1nc(-c2ccccc2)cs1)c1cccnc1	9%	?	5%	26%	8.9µM*	2
CCN(CC)S(=O)(=O)c1ccc(N2CCN(S(=O)(=O)c3ccc4c(c3)OCCO4)CC2)nc1	-11%[46.1 µM]	4%	?	-3%	-6%	2
Cc1ccc2c(c1)C(c1ccccc1)CC(=O)O2 (stereo unspecified)	-5%[7.67 µM]	5%	8%	0%	.	-1
Cc1ccc2cc(C#N)c(N3CCCN(C(=O)C4CCCO4)CC3)nc2c1 (stereo unspecified)	2%[46.1 µM]	-6%	?	7%	?	-3
Cc1cc(/C=C2/NC(=O)NC2=O)c(C)n1-c1ccccn1	-21%	11%	25µM*	9%	-1%	-1
CCCCCCCCCn1ccc(=N)cc1	-44%	-24%	8%	2%	.	6
Cc1nc2ccc(C(=O)N/N=C/c3cc([N+](=O)[O-])ccc3O)cc2[nH]1	-7%	-13%	35µM*	16%	?	1
COc1ccc(S(=O)(=O)CCC(=O)NCCc2ccc(C)cc2)cc1	-8%[46.1 µM]	-3%	-15%	0%	25µM*	2
O=C(COc1ccccc1-c1ccccc1)NCc1cccc(Cl)c1	-3%[46.1 µM]	-20%	-1%	.	4%	0
COc1ccc(CCNC(=O)C2CCCN(S(=O)(=O)c3ccccc3)C2)cc1 (stereo unspecified)	.	13%	.	.	.	.
O=C1/C(=C/c2cccs2)SC(=S)N1NS(=O)(=O)c1ccccc1	51%	-7%	-2%	-6%	.	11
O=C(COc1ccccc1)N1CCN(C(=O)c2ccco2)CC1	-1%[46.1 µM]	-1%	-13%	-8%	?	1
CCN(CC(=O)Nc1c(F)cccc1F)C(=O)c1ccc(C#N)cc1	.	4%	.	.	.	2
CC1CCCN(C(=O)C2CCN(S(=O)(=O)c3ccc4c(c3)CC(C)N4C(=O)C3CC3)CC2)C1 (stereo unspecified)	.	18%	.	.	.	2
CCN(CC)S(=O)(=O)c1ccc(-c2nnc(SCC(C)=O)o2)cc1	-15%[46.1 µM]	6%	-3%	10%	?	0
S=C(c1ccc(-c2ccccc2Cl)o1)N1CCCCC1	-26%	40µM*	-3%	-6%	?	3
CCN(CC)CCCn1c(-c2ccccc2)nc2c(NCCOC)nc(C)nc21	.	27%	?	-1%	?	0
c1ccc2c(c1)CCN(c1nc3cc4c(cc3s1)OCCO4)C2	-9%[46.1 µM]	?	-1%	.	-10%	-38*
Nc1cc(S(=O)(=O)Nc2cc(Cl)ccc2Cl)ccc1N1CCCC1	-20%	2%	-12%	8%	.	-4
Cc1cc(C)cc(C(N)=Nc2cccc(C#N)c2)c1	.	7%	.	.	.	1
c1cc2c(cc1Cn1cnnn1)OCO2	8%[46.1 µM]	6%	?	-2%	4%	0
C=CCN1C(=O)C2C3C=CC(C2C1=O)C1C2C(=O)N(CC=C)C(=O)C2C31 (stereo unspecified)	8%	5%	-5%	-11%	0.71µM*	-2
O=S(=O)(Nc1ccc(Cl)cc1)c1ccc(N2CCOCC2)c(NC(=S)NC2CC2)c1	-35%	-86%	-15%	1%	8.9µM*	2

Bioassay records deposited in PubChem by National Center for Advancing Translational Sciences (NCATS).
